According to PubChem BioAssay (NCI):
Values joined by “and” are separate entries in the source; they are usually repeats but may differ in a detail not shown here. Identical values can stand only once. The panel holds about 83,000 compounds, 20% with a hit somewhere; the sample as a whole holds those more often.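 For each line, cells grew in 96-well plates with the test compound present at a single concentration for 48 hours.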 A number with no mark means an inactive call. Active and inactive are the calls of the source. How the source made its calls: active means growth percent below 10; inactive means the rest.

Tested on: MDA-MB-468 breast
Assay: NCI-60 one-dose screen, 48 h (100 = growth as untreated, 0 = no growth, -100 = all killed)
Settings: 10 µM unless noted

Row | SMILES | growth
1 | COC(=O)c1cccnc1 | 97.7%
2 | CC1(C)CC(=O)C2=C(C1)C(c1ccc(Cl)cc1)n1ncc(C#N)c1N2 (centres undefined) | 105%
3 | Nc1nc(N)c2c(n1)NC(c1cccc(Nc3ccnc4cc(C(F)(F)F)ccc34)c1)CC(c1ccc3c(c1)OCO3)=N2 (centres undefined) | 58%
4 | C=CCN(CCOC(=O)c1ccc([N+](=O)[O-])cc1)CCOC(=O)c1ccc([N+](=O)[O-])cc1 | 105%
5 | COc1cc2nc(-c3ccc(C(F)(F)F)cc3)cc(OCCCN3CCCC3)c2cc1OC | 43.8%
6 | COc1cc(-c2nn(-c3cccc(NC(=O)c4ccccc4)c3)cc2-c2ccncc2)ccc1Cl | -19.7% (active)
7 | COc1ccc(C(=O)COC(=O)[C@H](C[Se][Se]C[C@H](NC(=O)c2ccc(Br)cc2F)C(=O)OCC(=O)c2ccc(OC)cc2)NC(=O)c2ccc(Br)cc2F)cc1 | -51.3% (active)
8 | CCC(=O)Oc1ccc(OCc2ccccc2)cc1 | 104% and 118%
9 | Fc1ccc(Nc2ncnc3ccc(-c4cnc5[nH]ccc5c4)cc23)cc1Cl | -29.7% (active)
10 | COc1cccc(C2CC(=O)Nc3cc4c(cc32)OCO4)c1OC (centres undefined) | 73.2%
11 | N#Cc1cc(-c2nc3ccccc3s2)c(=O)n(NS(=O)(=O)c2ccc(Cl)cc2)c1N | 99.6%
12 | Cc1cc(C(N)=O)cc(C)c1C(=O)OCCCl | 115%
13 | C1=C[C@H]2O[C@@H]1c1ccc3[nH]ccc3c12 | 76.2%
14 | COc1cc(OC)c(C(=O)/C=C/c2ccc(C#N)cc2)c(OC)c1 | -6.07% (active)
15 | CC(C)(C)CC(C)(C)c1ccc(OCCOCC[N+](C)(C)CC(=O)[O-])cc1 | 108%
16 | COc1ccccc1/C=C1\Oc2ccc(O)c(O)c2C1=O | 101%
17 | C[C@@H](Oc1cc(-c2cnn(C3CC4(CCCNC4)C3)c2)cnc1N)c1c(Cl)ccc(F)c1Cl (some centres undefined) | -39.3% (active)
18 | CCN(CC)c1ccc(CNc2ccnc3ccccc23)cc1 | 1.4% (active)
19 | COc1cc(-c2nc(-c3nnc(-c4cccnc4)o3)c3ccccn23)cc(OC)c1OC | 104%
20 | CCCCCCCCCCCCSC1=CC(=O)C=CC1=O | 82.8%

Row | SMILES | growth
21 | COc1cc(C2C3=C(COC3=O)Nc3cc4c(cc32)OCO4)cc2c1OCO2 (centres undefined) | -10.3% (active)
22 | CC1(C)CC[C@]23CC[C@]4(C)[C@H](CC[C@@H]5[C@@]6(C)CC[C@H](NCO)C(C)(C)[C@@H]6CC[C@]54C)[C@H]2[C@H]1OC3 | -56.6% (active)
23 | O=C(Nc1ccncc1)C(=O)c1cn(S(=O)(=O)c2cc(Cl)cc(Cl)c2)c2ccccc12 | 41.6%
24 | C=C1CCC2C3(C)COC(c4ccccc4)OC3CCC2(C)C1C/C=C1/C(=O)OCC1O (centres undefined) | 30.6%
25 | CC(=O)Oc1ccccc1C(=O)Nc1ncc([N+](=O)[O-])s1 | 36.9%
26 | O=S(=O)(Nc1cc(Sc2nc3ccccc3s2)c(O)c2ccccc12)c1ccc2ccccc2c1 | -0.0972% (active)
27 | CCCc1cc2cc(-n3nc(C)c4c3CC(C)(C)CC4=O)cc(NC3CCC(O)CC3)c2c(=O)[nH]1 (centres undefined) | -0.951% (active)
28 | Cc1nc(Nc2cccnc2)sc1C(=O)/C=C/c1ccc(F)cc1 | 26.7%
29 | CN1C=CN(Cc2ccc(-c3ccccn3)nc2)[CH-]1.CN1C=CN(Cc2ccc(-c3ccccn3)nc2)[CH-]1.[Au+3] | -19.2% (active)
30 | Cc1cc2nc(C)c(C)nc2cc1C | 112%
31 | O=C(Nc1cccc(-c2ccc(N3CCOCC3)nn2)c1)Nc1cccc(C(F)(F)F)c1 | 29.1%
32 | CCCCCCNC(=O)Oc1ccc(/C(=C(/C)c2ccc(OC)cc2)c2ccc(OCCN3CCCC3)cc2)cc1 | 87.1%
33 | CCCCCCCCCCCCCCCCCCOc1ccccc1CC(=O)NCC[N+]1(C)CCCC1 | 3.53% (active)
34 | Cn1cc(-c2csc(-c3c[nH]c4ccccc34)n2)c2ccnc(Cl)c21 | -9.03% (active)
35 | CCOC(=O)Sc1ncnc2nc[nH]c12 | 75.3%
36 | CC(=O)c1ccc(N2C(=O)c3ccc(Oc4ccccc4)cc3C2=O)cc1 | 105%
37 | CN1CCN(c2ccc3nc(-c4ccc5nc(-c6ccc(OCCC(C)(C)C)cc6)[nH]c5c4)[nH]c3c2)CC1 | -17.9% (active)
38 | O=C(/C=C/c1cn(-c2ccccc2)nc1-c1cccc(Nc2ccnc3cc(Cl)ccc23)c1)c1ccc2c(c1)OCO2 | 68.2%
39 | COc1ccc(-n2c(COc3ccc(F)cc3)n[nH]c2=S)cc1 | 103%
